Experimental findings from PubChem BioAssay are described below.

Assay [1] has as its system Human papillomavirus type 1a protein E7 (residues 44-93). Nature of the assay: HPV1a E7 fragment binders on microarrays, primary screen, biochemical, small-molecule microarray, residues 44-93, 635 nm fluorescence (AID 1108).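 Also: E7 fragment applied at 1 µg/mL in TBST for 1 h at 4 C; score combines spot fluorescence with its signal to noise ratio.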 The conditions noted are these: small-molecule microarray binding, fluorescence 635 nm; higher = more signal.
A short description of assay [2]: modulators of HCV replicon luciferase signal, primary screen, HCV replication inhibitor project, Huh7 cells, luciferase reporter (AID 1109).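 Also: huh7 hepatoma cells harbouring a luciferase neomycin HCV replicon reporter; luciferase luminescence as measure of HCV replicon replication; test concentration not given here.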 The conditions noted are these: 48 h, higher = more signal.
Assay [3] addresses Left-right determination factor 2 (Homo sapiens) (UniProt O00292). Nature of the assay: LEFTY2 binders on small-molecule microarrays, primary screen, biochemical, small-molecule microarray, 635 nm fluorescence scan (AID 1110). The conditions noted are these: LEFTY2 binding, higher = more signal.
For assay [4], the target named is Calmodulin-1 (Homo sapiens) (UniProt P0DP23). Nature of the assay: CALM1 binders on microarrays, EGTA buffer, profiling panel, biochemical, small-molecule microarray, Cy5-labelled CALM1 (AID 1111).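 Also: labelled calmodulin applied in Tris saline Tween buffer holding calcium plus EGTA and DTT.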 The conditions noted are these: Cy5-CALM1 binding fluorescence, higher = more signal.
Assay [5] shares this target. Nature of the assay: calcium-bound CALM1 binders on microarrays, profiling panel, artefact control for SMM control-protein annotation, biochemical, small-molecule microarray, Cy5-labelled CALM1, plus calcium (AID 1112).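 Also: score merges spot fluorescence with signal to noise from triplicate slides.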 The conditions noted are these: Cy5-CALM1 binding fluorescence, higher = more signal.
Assay [6] in a line: small-molecule microarray binders of probe aWnt5a, primary screen, biochemical, biotinylated probe, 635/667 nm fluorescence (AID 1113).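 Also: score merges 667 nm fluorescence intensity with signal-to-noise per printed feature.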 The conditions noted are these: higher = more signal.
Assay [7] can be described thus: small-molecule microarray binders of probe aShh, primary screen, biochemical, biotinylated probe, 635/667 nm fluorescence (AID 1114).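 Also: probe is biotin-labelled aShh protein from a stem cell growth factor screen; measures binding of labelled protein to compounds printed on the slide; score merges feature fluorescence at 667 nm with signal-to-noise.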 The conditions noted are these: higher = more signal.
Assay [8] can be described thus: small-molecule microarray binders of probe aNog, primary screen, biochemical, biotinylated probe, 635/667 nm fluorescence (AID 1115).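 Also: probe is biotinylated aNog protein used at 0.15 µg/mL for 1 h at 4 C; z-score combines 667 nm fluorescence of each spot with its signal to noise.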 The conditions noted are these: higher = more signal.
Assay [9] has as its target Torsin-1A-interacting protein 1 (Homo sapiens) (UniProt Q5JTV8). Nature of the assay: LAP1 binders from COS7 cell lysate, primary screen, small-molecule microarray, 635/667 nm fluorescence (AID 1116). The conditions noted are these: COS7-hLAP1 lysate binding, 635 nm fluorescence, higher = more signal.
Assay [10] concerns the target Alpha-bungarotoxin (Bungarus multicinctus) (UniProt P60615). Kind of assay: alpha-bungarotoxin binders on microarray, profiling panel, artefact control for SMM control protein annotation, biochemical, small-molecule microarray, Alexa647 label, 635/667 nm fluorescence (AID 1117). The conditions noted are these: alpha-BTX-A647 binding fluorescence, higher = more signal.

The target in assay [11] is Albumin (Bos taurus) (UniProt P02769). Nature of the assay: bovine serum albumin binders on microarray, profiling panel, artefact control for SMM control protein annotation, biochemical, small-molecule microarray, Alexa647 label, 635/667 nm fluorescence (AID 1118).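 Also: score merges 667 nm emission intensity and signal-to-noise per printed compound spot.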 The conditions noted are these: BSA-A647 binding, fluorescence 635 nm, higher = more signal.
Albumin (Bos taurus), sequence (P02769 whole entry, looked up): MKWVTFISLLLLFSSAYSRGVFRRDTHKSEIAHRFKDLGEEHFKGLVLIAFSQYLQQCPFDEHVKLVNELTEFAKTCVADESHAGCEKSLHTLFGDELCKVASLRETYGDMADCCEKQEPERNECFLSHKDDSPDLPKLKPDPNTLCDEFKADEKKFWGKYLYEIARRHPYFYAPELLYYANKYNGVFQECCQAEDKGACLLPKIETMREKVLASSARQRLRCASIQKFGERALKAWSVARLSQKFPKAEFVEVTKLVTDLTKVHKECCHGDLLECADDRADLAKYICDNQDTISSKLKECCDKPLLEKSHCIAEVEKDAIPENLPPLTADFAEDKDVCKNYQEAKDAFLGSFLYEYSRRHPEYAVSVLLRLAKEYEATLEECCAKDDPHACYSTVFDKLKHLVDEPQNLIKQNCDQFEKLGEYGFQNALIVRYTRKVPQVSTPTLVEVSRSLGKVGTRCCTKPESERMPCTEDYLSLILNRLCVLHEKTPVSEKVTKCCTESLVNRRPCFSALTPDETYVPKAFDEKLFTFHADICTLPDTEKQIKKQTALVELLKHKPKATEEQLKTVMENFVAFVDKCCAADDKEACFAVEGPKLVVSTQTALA
The nature of assay [12]: small-molecule microarray binders of probe aXIP, primary screen, biochemical, NeuroSMM set, 635/667 nm fluorescence (AID 1119).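 Also: probe is the protein aXip251-270 applied at 1 µg/mL to compound-printed slides; binding of probe to printed compounds measured as 667 nm fluorescence plus signal to noise.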 The conditions noted are these: higher = more signal, called active from +8 up or from −8 down.
Assay [13] can be described thus: small-molecule binders of probe aNOTCH3, primary screen, biochemical, small-molecule microarray, 635/667 nm fluorescence (AID 1120).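 Also: probe is a biotin-tagged antibody raised against NOTCH3 rather than NOTCH3 protein; score merges spot fluorescence near 667 nm with spot signal to noise.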 The conditions noted are these: higher = more signal.
A short description of assay [14]: small-molecule binders of probe aNOTCH2, primary screen, biochemical, small-molecule microarray, 635/667 nm fluorescence (AID 1121).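 Also: score merges feature fluorescence read at 667 nm with its signal to noise.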 The conditions noted are these: higher = more signal.
The target in assay [15] is Carbonic anhydrase 2 (Homo sapiens) (UniProt P00918). Nature of the assay: CAII small-molecule binders, profiling panel, biochemical, small-molecule microarray, Alexa647-labelled CAII (AID 1122). The conditions noted are these: CAII-A647 binding fluorescence, higher = more signal.
The nature of assay [16]: COS7 lysate on small-molecule microarray, probe aHis, 635 nm (AID 1123).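 Also: z-score combines 667nm fluorescence intensity with signal-to-noise per printed compound spot.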 The conditions noted are these: COS7 cell lysate, fluorescence, higher = more signal.
Assay [17] can be described thus: compound binding in COS7 lysate, probe aLAP1, primary screen, cell lysate, small-molecule microarray (AID 1124).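 Also: lysate comes from COS7 cells expressing LAP1 and is applied at 0.3 µg/mL; score merges spot fluorescence near 667 nm with signal-to-noise over triplicate slides.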 The conditions noted are these: probe aLAP1, fluorescence, higher = more signal.
Assay [18] has as its system Sam68 (KHDRBS1). Kind of assay: Sam68 small-molecule binders, primary screen, biochemical, small-molecule microarray, 635 nm fluorescence (AID 1125).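 Also: score merges 667 nm channel intensity with signal to noise over triplicate slides.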 The conditions noted are these: small-molecule microarray binding, higher = more signal.
Assay [19] deals with Chordin-like protein 2 (CHRDL2). Nature of the assay: CHRDL2 small-molecule binders, primary screen, biochemical, small-molecule microarray, 635 nm fluorescence (AID 1126).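 Also: printed compound slides probed with Chrdl2 protein at 4 µg/mL for 1 h at 4 C; score merges 667 nm emission intensity with signal to noise over three replicate slides.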 The conditions noted are these: small-molecule microarray binding, fluorescence 635 nm; higher = more signal.
In assay [20] the target is Concanavalin-A (Canavalia ensiformis) (UniProt P02866). Kind of assay: ConA small-molecule binders, primary screen, artefact control for SMM control protein annotation, biochemical, small-molecule microarray, Alexa647 label, 635 nm (AID 1127).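 Also: z combines 667 nm emission intensity with signal-to-noise across three replicate slides.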 The conditions noted are these: ConA-A647 binding fluorescence, higher = more signal.
Concanavalin-A (Canavalia ensiformis), sequence (P02866 whole entry, looked up): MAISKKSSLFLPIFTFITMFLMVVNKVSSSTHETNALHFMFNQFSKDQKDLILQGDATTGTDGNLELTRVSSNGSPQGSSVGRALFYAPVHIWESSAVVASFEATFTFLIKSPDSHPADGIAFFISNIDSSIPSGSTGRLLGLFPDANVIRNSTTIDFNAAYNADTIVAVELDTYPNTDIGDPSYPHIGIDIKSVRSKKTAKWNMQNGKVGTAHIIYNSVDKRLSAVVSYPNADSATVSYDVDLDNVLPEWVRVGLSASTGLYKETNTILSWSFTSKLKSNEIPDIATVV

Activity calls are given as the source filed them.

Torsin-1A-interacting protein 1 (Homo sapiens), sequence (Q5JTV8 whole entry, looked up): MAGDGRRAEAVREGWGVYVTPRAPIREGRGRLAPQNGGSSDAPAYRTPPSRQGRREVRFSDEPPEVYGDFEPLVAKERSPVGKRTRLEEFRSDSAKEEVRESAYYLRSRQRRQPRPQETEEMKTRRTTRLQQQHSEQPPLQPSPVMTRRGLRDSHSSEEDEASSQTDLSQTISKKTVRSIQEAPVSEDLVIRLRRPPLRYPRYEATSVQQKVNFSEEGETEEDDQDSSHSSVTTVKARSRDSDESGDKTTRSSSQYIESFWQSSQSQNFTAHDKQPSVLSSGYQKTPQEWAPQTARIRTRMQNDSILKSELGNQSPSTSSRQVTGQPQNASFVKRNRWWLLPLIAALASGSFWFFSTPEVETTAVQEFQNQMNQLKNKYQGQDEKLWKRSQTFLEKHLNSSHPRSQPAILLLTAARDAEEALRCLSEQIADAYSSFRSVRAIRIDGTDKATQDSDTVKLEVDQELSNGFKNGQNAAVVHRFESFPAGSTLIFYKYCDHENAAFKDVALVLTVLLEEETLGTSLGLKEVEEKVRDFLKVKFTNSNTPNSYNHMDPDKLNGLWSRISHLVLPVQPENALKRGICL
Left-right determination factor 2 (Homo sapiens), sequence (O00292 whole entry, looked up): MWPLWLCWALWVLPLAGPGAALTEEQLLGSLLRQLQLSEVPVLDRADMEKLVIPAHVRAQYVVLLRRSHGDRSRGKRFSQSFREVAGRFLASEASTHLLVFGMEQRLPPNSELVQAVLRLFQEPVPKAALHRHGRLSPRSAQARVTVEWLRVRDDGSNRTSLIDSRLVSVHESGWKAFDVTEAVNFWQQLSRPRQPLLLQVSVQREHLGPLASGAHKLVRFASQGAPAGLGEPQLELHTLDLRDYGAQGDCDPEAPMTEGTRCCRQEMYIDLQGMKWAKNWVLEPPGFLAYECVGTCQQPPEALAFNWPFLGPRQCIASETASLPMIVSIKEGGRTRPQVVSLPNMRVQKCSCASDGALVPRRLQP
Alpha-bungarotoxin (Bungarus multicinctus), sequence (P60615 whole entry, looked up): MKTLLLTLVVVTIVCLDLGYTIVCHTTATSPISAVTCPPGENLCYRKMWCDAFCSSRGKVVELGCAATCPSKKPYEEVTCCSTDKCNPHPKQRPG

Consider `COCCCNC(=O)[C@@]1(Sc2ccc(C)cc2)CC(=O)N(C(C)C)[C@@H]1c1ccc(CO)cc1I`, for which the composite z-score in [1] was 1.27; in assay [3], -0.327; in [4] it was -0.0081; in assay [5] it was -0.0868; in assay [6], -0.096; in [7], -0.291. For the same compound, the composite z-score is -0.289 in assay [8]; 0.722 in assay [9]; 0.487 in [10]; -0.622 in assay [11]; 0.0062 in assay [13]; -0.164 in assay [14]. In addition, the composite z-score is 0.763 in [15]; 1.4 in [16]; 0.427 in [17]; 0.462 in [18]; -0.825 in assay [19]; 0.413 in assay [20]. This compound came in with a z-score in assay [2] of -3.44. For the same compound, in [12], the composite Z-score was 0.525 (inactive).
For the compound `O=C(NCCN1CCOCC1)[C@@H]1c2ccccc2C(=O)N(Cc2ccccc2)[C@H]1c1ccc(CO)cc1`, the composite z-score in [1] was -0.639; in assay [3] it was -1.45; in [4], 0.446; in assay [5] it was -1; in assay [6], -0.219; in [7], 0.214. The composite z-score in assay [8] was -0.224; in [9], -1.47; in assay [10], -1.06; in assay [11], 0.16; in [13], -0.272; in assay [14] it was -0.116. The composite z-score was 0.688 in assay [15]; 0.392 in assay [16]; -0.274 in assay [17]; -0.673 in assay [18]; -1.38 in assay [19]; 0.581 in assay [20]. The z-score in assay [2] is -0.887. The composite Z-score in [12] was 0.283 (inactive).
Take `COC(=O)[C@@]1(Cc2ccc(F)cc2)[C@H]2c3cc(C(=O)N4CCCC4)n(CC4CC4)c3C[C@H]2CN1C(=O)c1ccccc1`: the composite z-score in assay [1] was 1.39; in [3], 1.29; in assay [4], 2.43; in assay [5], 0.701; in assay [6] it was 0.0139; in assay [7], 0.184. The composite z-score in [8] was 1.96; in assay [9] it was 1.22; in assay [10], 1.33; in assay [11] it was 0.87; in [13], 1.07; in [14], 0.416. For the same compound, the composite z-score was 0.765 in [15]; 2.99 in assay [16]; 0.888 in [17]; 1.3 in assay [18]; -0.621 in [19]; 0.553 in assay [20]. Moreover, in assay [2], the z-score is -1.94. Also, the composite Z-score in [12] is 1.5 (inactive).
On to `C=C(CCCC)C(=O)CC[C@H](OC(=O)c1ccccc1-c1ccccc1C(=O)O)c1ccccc1OCCO`, for which the composite z-score was 0.166 in [1]; -0.171 in [3]; -0.378 in [4]; -0.814 in [5]; -0.0944 in assay [6]; 0.318 in assay [7]. Besides, the composite z-score is 0.397 in assay [8]; 0.442 in assay [9]; 0.26 in [10]; 0.0147 in assay [11]; -0.104 in assay [13]; -0.189 in assay [14]. Also, the composite z-score in assay [15] is 0.693; in assay [16], 0.043; in assay [17] it was 0.61; in assay [18] it was 0.203; in [19] it was 0.277; in assay [20] it was -0.496. Besides, in assay [2], the z-score was -2.31. For the same compound, in assay [12], the composite Z-score was -0.104 (inactive).
In the case of `CN1C(=O)[C@@H]2[C@@H](CC(COc3ccccc3)=C([C@H](O)CCc3ccccc3)[C@@H]2CO)C1=O`, the composite z-score was -0.531 in assay [1]; 0.0752 in [3]; -0.548 in assay [4]; -0.343 in assay [5]; -0.243 in assay [6]; -0.304 in assay [7]. The composite z-score in assay [8] is -0.398; in assay [9] it was 0.0197; in [10] it was -0.278; in assay [11] it was -0.112; in assay [13], -0.0343; in assay [14] it was -0.201. Besides, the composite z-score is 0.0456 in [15]; -0.492 in assay [16]; -0.525 in assay [17]; 0.0336 in assay [18]; 0.0213 in assay [19]; -0.0217 in assay [20]. The same compound returned a z-score in assay [2] of -0.113. Besides, in assay [12], the composite Z-score is 0.252 (inactive).
As to `CCC(CC)C(O)C1C=CC2C(=O)N(c3ccccc3)C(=O)C2N1Nc1ccc([N+](=O)[O-])cc1` (stereo not given), the composite z-score is 1.47 in assay [1]; -0.139 in assay [3]; 1.27 in assay [4]; 0.717 in assay [5]; 0.152 in [6]; 0.04 in assay [7]. Besides, the composite z-score was 0.0323 in assay [8]; 0.0001 in assay [9]; 1.42 in assay [10]; 1.01 in assay [11]; 0.443 in [13]; 0.125 in assay [14]. Also, the composite z-score was 0.573 in assay [15]; 1.72 in [16]; 1.35 in assay [17]; 1.3 in assay [18]; -0.0998 in assay [19]; 1.05 in assay [20]. For the same compound, in assay [2], the z-score was -0.451. In addition, in [12], the composite Z-score is 1.13 (inactive).
